Source: PubChem BioAssay AID1159580 (chemical genetic matrix, 2015)
Several values for one entry are separate records, joined by “and”; a condition that tells them apart may be missing. Equal entries are not always repeated. Screen size: about 5,500 compounds; about 2,000 (36%) were called active. About 18% were inconclusive and are not listed. Cut-off read from the data, not from the text of the source: active = normalized growth mostly below about 0.91 (no sharp cut-off); inconclusive = no clear call, values can overlap the other calls; inactive = mostly above about 0.92. Some of the results follow.

Experiment: chemical genetic growth profiling, strain panel (AID 1159580);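 note: tested at 20 µM; growth read once vehicle control cultures reached saturation at 30 °C; 1 = growth at the plate median or of vehicle wells; lower values mean less growth of the strain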
Conditions: S. cerevisiae deletion strains, growth OD

SMILES: O=C(COc1ccc(Cl)cc1)N1CCN(Cc2ccc3c(c2)OCO3)CC1
- normalized growth (locus YAL013W, strain DEP1, stronger effect = lower value): 0.989 (inactive)
- normalized growth (locus YBR021W, strain FUR4, stronger effect = lower value): 0.977 (inactive)
- normalized growth (locus YBR229C, strain ROT2, stronger effect = lower value): 0.98 (inactive)
- normalized growth (locus YCL029C, strain bik1, stronger effect = lower value): 0.979 (inactive)
- normalized growth (locus YDL035C, strain GPR1, stronger effect = lower value): 0.93 (inactive)
- normalized growth (locus YDL074C, strain BRE1, stronger effect = lower value): 1 (inactive)
- normalized growth (locus YDL101C, strain DUN1, stronger effect = lower value): 0.985 (inactive)
- normalized growth (locus YDL134C, strain PPH21, stronger effect = lower value): 0.958 (inactive)
- normalized growth (locus YDL185W, strain tfp1, stronger effect = lower value): 0.962 (inactive)
- normalized growth (locus YDL192W, strain arf1, stronger effect = lower value): 0.945 (inactive)
- normalized growth (locus YDR101C, strain arx1, stronger effect = lower value): 1.01 (inactive)
- normalized growth (locus YDR150W, strain NUM1, stronger effect = lower value): 0.976 (inactive)
- normalized growth (locus YDR162C, strain NBP2, stronger effect = lower value): 0.918 (inactive)
- normalized growth (locus YDR318W, strain mcm21, stronger effect = lower value): 0.921 (inactive)
- normalized growth (locus YDR388W, stronger effect = lower value): 0.972 (inactive)
- normalized growth (locus YDR502C, strain sam2, stronger effect = lower value): 0.908 (active)
- normalized growth (locus YEL061C, strain CIN8, stronger effect = lower value): 0.985 (inactive)
- normalized growth (locus YER110C, stronger effect = lower value): 0.962 (inactive)
- normalized growth (locus YER155C, strain BEM2, stronger effect = lower value): 1.02 (inactive)
- normalized growth (locus YER167W, strain BCK2, stronger effect = lower value): 0.987 (inactive)
- normalized growth (locus YGL078C, strain dbp3, stronger effect = lower value): 1 (inactive)
- normalized growth (locus YGL086W, strain mad1, stronger effect = lower value): 0.973 (inactive)
- normalized growth (locus YGL248W, strain PDE1, stronger effect = lower value): 0.983 (inactive)
- normalized growth (locus YGR078C, strain PAC10, stronger effect = lower value): 0.952 (inactive)
- normalized growth (locus YGR135W, strain pre9, stronger effect = lower value): 0.825 (active)
- normalized growth (locus YGR252W, strain gcn5, stronger effect = lower value): 0.938 (inactive)
- normalized growth (locus YHR030C, strain SLT2, stronger effect = lower value): 0.954 (inactive) and 0.981 (inactive)
- normalized growth (locus YHR079C, strain IRE1 (second series), stronger effect = lower value): 0.977 (inactive)
- normalized growth (locus YHR079C, strain IRE1, stronger effect = lower value): 0.972 (inactive)
- normalized growth (locus YHR094C, strain hxt1, stronger effect = lower value): 0.978 (inactive)
- normalized growth (locus YHR129C, strain ARP1, stronger effect = lower value): 0.977 (inactive)
- normalized growth (locus YHR200W, strain rpn10, stronger effect = lower value): 0.976 (inactive)
- normalized growth (locus YIL066C, strain RNR3, stronger effect = lower value): 0.887 (inactive)
- normalized growth (locus YIL073C, strain SPO22, stronger effect = lower value): 0.827 (inactive)
- normalized growth (locus YIL125W, strain kgd1, stronger effect = lower value): 1 (inactive)
- normalized growth (locus YIR030C, strain dcg1, stronger effect = lower value): 0.973 (inactive)
- normalized growth (locus YJL095W, strain BCK1, stronger effect = lower value): 0.773 (active) and 0.983 (inactive)
- normalized growth (locus YJL134W, strain LCB3, stronger effect = lower value): 0.977 (inactive)
- normalized growth (locus YJL168C, strain set2, stronger effect = lower value): 0.98 (inactive)
- normalized growth (locus YJL187C, strain SWE1 (second series), stronger effect = lower value): 0.932 (inactive)
- normalized growth (locus YJR043C, strain POL32, stronger effect = lower value): 1.08 (inactive)
- normalized growth (locus YJR066W, strain TOR1, stronger effect = lower value): 0.916 (inactive)
- normalized growth (locus YJR075W, strain HOC1, stronger effect = lower value): 0.943 (inactive)
- normalized growth (locus YKL009W, strain mrt4, stronger effect = lower value): 0.987 (inactive)
- normalized growth (locus YKL068W, stronger effect = lower value): 0.983 (inactive)
- normalized growth (locus YKL085W, strain MDH1 (second series), stronger effect = lower value): 0.98 (inactive)
- normalized growth (locus YKL085W, strain MDH1, stronger effect = lower value): 0.98 (inactive)
- normalized growth (locus YKL190W, strain CNB1, stronger effect = lower value): 0.976 (inactive)
- normalized growth (locus YKR001C, strain vps1, stronger effect = lower value): 1.04 (inactive)
- normalized growth (locus YLR039C, strain RIC1, stronger effect = lower value): 0.738 (inactive)
- normalized growth (locus YLR058C, strain SHM2, stronger effect = lower value): 0.962 (inactive)
- normalized growth (locus YLR102C, strain apc9, stronger effect = lower value): 0.986 (inactive)
- normalized growth (locus YLR113W, strain HOG1, stronger effect = lower value): 1 (inactive)
- normalized growth (locus YLR262C, strain YPT6, stronger effect = lower value): 0.668 (inactive)
- normalized growth (locus YLR268W, strain sec22, stronger effect = lower value): 0.911 (inactive)
- normalized growth (locus YLR330W, strain CHS5, stronger effect = lower value): 0.979 (inactive)
- normalized growth (locus YLR342W, strain FKS1 (second series), stronger effect = lower value): 0.902 (inactive)
- normalized growth (locus YLR371W, strain rom2, stronger effect = lower value): 0.985 (inactive)
- normalized growth (locus YLR418C, strain cdc73, stronger effect = lower value): 0.864 (inactive)
- normalized growth (locus YML016C, strain PPZ1, stronger effect = lower value): 0.97 (inactive)
- normalized growth (locus YML032C, strain rad52, stronger effect = lower value): 0.952 (inactive)
- normalized growth (locus YML124C, strain tub3, stronger effect = lower value): 0.998 (inactive)
- normalized growth (locus YMR078C, strain ctf18, stronger effect = lower value): 0.971 (inactive)
- normalized growth (locus YMR223W, strain ubp8, stronger effect = lower value): 0.898 (active)
- normalized growth (locus YMR307W, strain GAS1, stronger effect = lower value): 1.01 (inactive)
- normalized growth (locus YNL067W, strain RPL9B, stronger effect = lower value): 0.957 (inactive)
- normalized growth (locus YNL183C, strain NPR1, stronger effect = lower value): 0.918 (inactive)
- normalized growth (locus YNL233W, strain BNI4, stronger effect = lower value): 0.941 (inactive)
- normalized growth (locus YNL250W, strain rad50, stronger effect = lower value): 0.981 (inactive)
- normalized growth (locus YNL271C, strain bni1, stronger effect = lower value): 0.988 (inactive)
- normalized growth (locus YNL298W, strain CLA4, stronger effect = lower value): 0.983 (inactive)
- normalized growth (locus YNL307C, strain MCK1, stronger effect = lower value): 0.9 (active)
- normalized growth (locus YNL322C, strain KRE1, stronger effect = lower value): 0.976 (inactive)
- normalized growth (locus YNR052C, strain pop2, stronger effect = lower value): 0.943 (inactive)
- normalized growth (locus YOL012C, strain htz1): 1.78 (inactive)
- normalized growth (locus YOL147C, strain pex11, stronger effect = lower value): 0.962 (inactive)
- normalized growth (locus YOR061W, strain CKA2, stronger effect = lower value): 0.971 (inactive)
- normalized growth (locus YOR069W, strain VPS5, stronger effect = lower value): 0.973 (inactive)
- normalized growth (locus YOR136W, strain idh2, stronger effect = lower value): 0.992 (inactive)
- normalized growth (locus YOR144C, strain elg1, stronger effect = lower value): 0.993 (inactive)
- normalized growth (locus YOR184W, strain ser1, stronger effect = lower value): 0.845 (active)
- normalized growth (locus YOR231W, strain MKK1, stronger effect = lower value): 0.999 (inactive)
- normalized growth (locus YOR316C, strain cot1, stronger effect = lower value): 0.984 (inactive)
- normalized growth (locus YPL055C, strain LGE1, stronger effect = lower value): 0.998 (inactive)
- normalized growth (locus YPL241C, strain CIN2, stronger effect = lower value): 0.974 (inactive)
- normalized growth (locus YPL256C, strain CLN2, stronger effect = lower value): 0.97 (inactive)
- normalized growth (locus YPR119W, strain clb2, stronger effect = lower value): 0.989 (inactive)
- normalized growth (locus YPR141C, strain kar3, stronger effect = lower value): 0.988 (inactive)
- normalized growth (locus YPR163C, strain tif3, stronger effect = lower value): 0.955 (inactive)
- normalized growth (locus YPR167C, strain met16, stronger effect = lower value): 0.987 (inactive)
- normalized growth (strain wtn01, stronger effect = lower value): 0.905 (inactive)
